dFosB act-1 – activators of delta FosB homodimer, primary screen, biochemical, fluorescence polarization, TAMRA-CDK5 oligo, single point. purified delta FosB; percent of positive-control signal above neutral wells. activation, % at 25 µM. hit rate 0.99% among 340,000. AID 493131, 2011;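 active means mean activation above about 17%, with every replicate also reaching it, limit read from the data, passing the limit was not always enough; inconclusive means only one of the two conditions met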
F508del corr – F508del CFTR correction, initial screen, CFBE line, single point; CFBE cells, YFP halide quenching; stimulated with forskolin plus potentiator P3; % fluorescence drop versus neutral controls; activity (quench increase), % at 7.58 µM; hit rate 0.36% among 350,000; AID 720511, 2013;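 active means mean added fluorescence quench of at least 8% versus neutral control, with both replicates also reaching 8%; inconclusive means only one of the mean or replicate conditions met; inactive means mean below 8% and not both replicates reaching 8%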;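 further: cells transiently co-express mutant CFTR-F508del with the halide-sensitive YFP; corrector assay measuring rescue of mutant channel to the surface after 24 h compound exposure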
RAD52 anneal inh – RAD52 DNA annealing inhibitors, primary screen, biochemical, FRET, single point, set 2; recombinant RAD52 DNA annealing, FRET fluorescence; inhibition, % at 18.7 µM; hit rate 0.46% among 360,000; AID 651710, 2012;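 active means every replicate showing at least 50% inhibition; inconclusive means mean inhibition at least 50% but not in every replicate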
N-glyco inh – increase of ERlucT glycosylation luciferase signal, primary screen, N-linked glycosylation inhibitor project, D54 ERlucT cells, luminescence, set 2 | reporter increase, % at 12.5 µM | D54 ERlucT glycosylation luciferase reporter, 24 h; percent of 100 nM tunicamycin response | AID 588692, 2011 | hit rate 0.23% among 360,000;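 active means mean luciferase reporter signal, scaled so untreated is 0 and the glycosylation-blocking control 100, at or above a set limit in every replicate; inconclusive means mean reaches the limit but not every replicate does; inactive means mean below the limit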;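 further: luciferase carries N-glycosylation sites so blocking glycosylation raises the light; 0% = median of neutral control wells and 100% = median of 100 nM tunicamycin wells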
RAD54 inh – inhibitors of human RAD54 branch migration, primary screen, biochemical, fluorescence, single point; RAD54 Holliday junction branch migration, FAM/BHQ fluorescence; hit rate 0.14% among 360,000; inhibition, % at 10.4 µM; AID 602329, 2012;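 active means mean normalized replicate activity at least 40 and at least half of replicates scoring 40 or more; inconclusive means only one of the two criteria met; inactive means mean below 40 and under half of replicates reaching 40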;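 further: 0% = median of neutral control wells and 100% = median of positive control wells; inhibitors cause a drop in the FAM fluorescence signal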
Target sequence (Q92698 whole entry, looked up): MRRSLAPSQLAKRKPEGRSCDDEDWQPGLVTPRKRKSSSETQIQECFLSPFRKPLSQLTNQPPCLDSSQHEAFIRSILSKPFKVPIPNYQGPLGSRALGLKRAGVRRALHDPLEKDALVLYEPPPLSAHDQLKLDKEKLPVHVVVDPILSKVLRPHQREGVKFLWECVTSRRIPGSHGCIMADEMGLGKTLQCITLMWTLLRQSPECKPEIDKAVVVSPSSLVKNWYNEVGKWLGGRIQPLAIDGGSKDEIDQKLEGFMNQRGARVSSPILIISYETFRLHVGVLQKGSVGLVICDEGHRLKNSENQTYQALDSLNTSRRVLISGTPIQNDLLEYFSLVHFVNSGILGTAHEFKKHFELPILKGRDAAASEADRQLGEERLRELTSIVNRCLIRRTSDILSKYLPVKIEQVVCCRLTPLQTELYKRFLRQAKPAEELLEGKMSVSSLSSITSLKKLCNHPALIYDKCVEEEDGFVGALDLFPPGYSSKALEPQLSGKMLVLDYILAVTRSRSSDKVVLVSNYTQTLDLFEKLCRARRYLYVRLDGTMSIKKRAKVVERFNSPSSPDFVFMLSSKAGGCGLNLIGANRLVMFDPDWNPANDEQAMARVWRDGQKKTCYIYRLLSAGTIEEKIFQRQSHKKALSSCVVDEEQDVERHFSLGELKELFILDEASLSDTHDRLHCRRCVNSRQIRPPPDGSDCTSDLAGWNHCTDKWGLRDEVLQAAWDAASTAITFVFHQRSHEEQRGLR
PvdQ acylase – P. aeruginosa PvdQ acylase inhibitors, primary screen, biochemical, fluorescence, plate reader and imaging, single point. inhibition, % at 10 µM. purified PvdQ acylase. PvdQ acylase [Pseudomonas aeruginosa LESB58]. hit rate 0.063% among 340,000; in the data active means inhibition above about 30%, passing the limit was not always enough; inconclusive means no clear call, values can overlap the other calls;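 further: 0% = vehicle neutral wells and 100% = reference inhibitor wells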
dFosB act-2 – activators of mouse delta FosB DNA binding, confirmation, biochemical, fluorescence polarization, TAMRA-CDK5 oligo, cherry-picked samples | shares compounds with dFosB act-1 | purified delta FosB; normalised: neutral wells 0, positive control 100 | activation, % at 24.9 µM | 2,400 tested, under 10 active | AID 588690, 2011;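 active means highest replicate activation at or above 34% and every replicate reaching that threshold; inconclusive means meets only one of the two criteria; inactive means meets neither criterion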;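 further: higher polarization means more probe DNA bound by delta FosB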
An asterisk follows results filed as active; ? = inconclusive; . = no result shown. An excerpt weighted towards active compounds, which were near 1.5% of everything screened.

SMILES	dFosB act-1	F508del corr	RAD52 anneal inh	N-glyco inh	RAD54 inh	PvdQ acylase	dFosB act-2
Cc1cc(N2CCN(C)CC2)nc2ccc(NC(=S)N3CCN(c4cccc(Cl)c4)CC3)cc12	51*	-9	13	-4	-17	-17	5
CCN(C(=O)COC(=O)CCc1ccc(OC)cc1)c1c(N)n(Cc2ccccc2)c(=O)[nH]c1=O	42*	0	-10	0	-3	-18	1
O=C(Nc1cccnc1Cl)c1cc(-c2ccc(O)cc2)on1	29*	0	-1	1	-1	-8	-25
CCOC(=O)c1cccc(NC(=O)Cn2c(CC(=O)NC)nc3ccccc32)c1	41*	.	.	1	5	-11	1
Cc1ccc(NC(=O)[C@H](NC(=O)[C@@H]2Cc3ccccc3CN2)c2ccccc2)cc1	1	2	-7	0	0	-21	.
COc1ccccc1NS(=O)(=O)c1cccc(NC(=O)Nc2ccc(Cl)cc2)c1	26*	.	-56	-8	.	1	1
O=C(CSc1nc2c([nH]c3ccccc32)c(=O)n1-c1ccc(F)cc1)NCc1ccco1	19*	-2	7	7	3	-15	2
CCc1nnc2n1N=C(c1ccc([N+](=O)[O-])cc1)CS2	-3	-1	-5	1	-2	-4	.
C[C@@H]1CN([C@H](C)CO)C(=O)c2cccc(NS(=O)(=O)c3ccccc3)c2O[C@H]1CN(C)C(=O)Nc1ccccc1	.	2	8	.	0	.	.
Cc1ccc(-c2ccc3c(c2)O[C@@H](CN(C)C)[C@@H](C)CN([C@@H](C)CO)S3(=O)=O)cc1	.	.	17	.	-3	.	.
O=C(CSc1nc(C2CC2)nc2ccccc12)Nc1ccccc1Cl	31*	-3	-9	-1	4	-10	2
NS(=O)(=O)c1ccc(C(=O)Nc2ccc(-c3nc4cccnc4s3)cc2)cc1	43*	4	-63	-2	2	-10	6
CO[C@@H]1CN(C)C(=O)c2ccc(NC(=O)Cc3ccccc3)cc2OC[C@@H](C)N(C(=O)c2ccccc2F)C[C@@H]1C	.	-1	6	.	-2	.	.
CCCCN(C(=O)c1cc(Cl)nc2ccccc12)c1c(N)n(CCC)c(=O)[nH]c1=O	.	2	10	2	8	.	.
COCC(=O)Nc1ccc2c(c1)C(=O)N(C)[C@H]1CC[C@@H](CC(=O)NCCc3ccncc3)O[C@H]1CO2	.	-1	-3	.	-4	.	.
C[C@H](CO)N1C[C@H](C)[C@H](CN(C)Cc2ccc(Cl)c(Cl)c2)OCCCC[C@H](C)Oc2ccc(NS(=O)(=O)c3ccc(F)cc3)cc2C1=O	.	5	7	.	4	.	.
COCCN(C(=O)COc1ccc(Cl)cc1)c1nnc(-c2cccnc2)s1	-7	.	.	1	-18	-5	.
CC(SC(C)C(=O)NN=Cc1cccc(F)c1)C(=O)NN=Cc1cccc(F)c1 (stereo unspecified)	28*	-1	-10	0	2	-14	1
C[C@@H]1CN([C@@H](C)CO)C(=O)c2cc(NC(=O)c3ccccc3)ccc2O[C@@H](C)CCCCO[C@H]1CN(C)Cc1ccccc1	.	-2	.	.	13	.	.
O=C1Nc2ccccc2C(O)(C(=O)N2CCCCC2)N1c1ccccc1 (stereo unspecified)	-4	.	.	0	-3	11	.
COCCNc1nnc(Cc2ccc(Cl)cc2)c(=O)[nH]1	4	0	-9	1	4	8	.
COC(=O)[C@H]1[C@H](CO)[C@H]2Cn3c(ccc(-c4ccncc4)c3=O)[C@H]2N1Cc1cccc(F)c1	.	1	-18	.	-23	.	.
Cc1cc(C(F)(F)F)c(C#N)c(SCC(=O)Nc2nc3cc(Br)ccc3s2)n1	37*	5	-153	-2	.	0	7
